# Screening results from PubChem BioAssay.
# FLuc inh = Photinus pyralis luciferase inhibition; P08659; purified P. pyralis luciferase, luminescence, biochemical; Potency, µM (highest dose often 115 µM), usual class: inhibitors; 76,000 tested, 2.5% active; further: nearly all actives have a fitted effect of over 65% in size
# Target sequence (P08659 whole entry, looked up): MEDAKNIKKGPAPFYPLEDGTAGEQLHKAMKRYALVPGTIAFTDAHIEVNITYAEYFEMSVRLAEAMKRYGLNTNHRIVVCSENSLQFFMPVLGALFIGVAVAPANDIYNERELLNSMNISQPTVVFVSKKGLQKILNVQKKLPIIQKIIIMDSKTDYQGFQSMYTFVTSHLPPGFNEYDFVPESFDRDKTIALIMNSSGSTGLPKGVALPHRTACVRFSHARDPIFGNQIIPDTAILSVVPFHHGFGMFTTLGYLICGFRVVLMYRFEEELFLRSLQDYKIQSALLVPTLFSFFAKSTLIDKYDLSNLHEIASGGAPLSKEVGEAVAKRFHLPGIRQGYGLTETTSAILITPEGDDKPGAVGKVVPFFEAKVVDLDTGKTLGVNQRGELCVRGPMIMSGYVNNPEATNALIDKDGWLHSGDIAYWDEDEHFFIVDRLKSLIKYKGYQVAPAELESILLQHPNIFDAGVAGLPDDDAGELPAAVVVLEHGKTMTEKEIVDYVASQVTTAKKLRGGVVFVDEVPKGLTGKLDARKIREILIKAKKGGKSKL
#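 Biochemical qHTS: compound (6-point titration) added to 10uM D-luciferin plus 10uM ATP in Tris acetate pH 7.5 buffer with Mg, Tween-20 and BSA, then purified enzyme at 10nM; light output imaged.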
# hNpr1 antagonist = blocks ANP-stimulated signaling of human Npr1 receptor | Potency, µM (doses to about 46.3 µM), for inactives: at the top dose activity change, negative = inhibition, hits mostly inhibitors | HEK293 hNpr1 GloSensor cGMP, ANP-stimulated luminescence | 76,000 tested, 1.6% active; calls by dose curve; further: nearly all actives have a fitted effect of over 60% in size
#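 Compound pre-incubated 30 min at room temperature on GloSensor-loaded HEK293 cells stably carrying hNpr1 and the pGS-40F cGMP biosensor. Stimulation uses hNppA at 0.1 nM final; luminescence is taken at baseline and 20 min post-agonist.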
# HEK cytotox = HEK 293 cell cytotoxicity; HEK 293 viability, ATP luminescence (CellTiter-Glo), 48-72 h; Potency, µM (doses to about 115 µM), for the others: at the highest dose activity change, negative = cytotoxicity, hits mostly inhibitors; 94,000 tested, 6.6% active; AID 1345083; further: nearly all actives have a fitted effect of over 60% in size
#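 Pintool-delivered compounds were incubated with HEK 293 cells (250 cells/well) at 37 degree Celsius for 48 or 72 hr. ATP-dependent luminescence (CellTiter-Glo) then reported remaining viable cells.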
# NIH3T3 tox = kills NIH 3T3 cells; NIH 3T3 viability, CellTiter-Glo ATP luminescence, 48-72 h; Potency, µM (series often up to 96.7 µM), without a hit: at the top dose activity change, negative = cytotoxicity, most hits filed as inhibitors; 94,000 tested, 4.3% active; AID 1345082; further: nearly all actives have a fitted effect of over 55% in size
#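 Luminescent ATP readout (CellTiter-Glo, 10 min RT) after 48 or 72 hr compound exposure of NIH 3T3 cells seeded at 400 cells/well in 1536-well format; quantitative HTS.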
# * marks the source's active call; other numbers are inactive results; i = inactive; u = inconclusive; x = no result given; [ ] = remark or other dose. Only some compounds are listed: those with a hit (about 11% of all), similar ones and a draw of the others. Unless noted, the call rests on the fitted dose curve; in most records, active means well fitted curve in the direction sought with a large enough effect; inconclusive means small, poorly fitted or top-dose-only effect, or another doubt; inactive means no such curve, though single readings can be large; an effect the other way counts as inactive or inconclusive. On the % scale 0 is the no-effect control and ±100 the full control effect; potency means the concentration at half of the fitted maximal effect.
SMILES,FLuc inh,hNpr1 antagonist,HEK cytotox,NIH3T3 tox
COc1cccc(CNC(=O)C2CCCN(c3nccc(Nc4ccccc4OC)n3)C2)c1 (stereo unspecified),x,x,u,31.6µM*
O=C1c2cnc(-c3cc(F)cc(F)c3)nc2OCCN1Cc1ccccc1,44.7µM*,-8.1%[70.6 µM],u,u
COc1ccc(-c2nnc(C[C@@H]3C[C@@H](C(C)C)[C@H](CN4CCN(C)CC4)C=C3C)o2)cc1,i,-2.1%,31.6µM*,39.8µM*
COc1ncccc1-c1nc(-c2c(C)noc2C)cc2c1cc(C)n2CCN(C)C,i,2.9%[70.6 µM],u,10µM*
COc1ncc(-c2n[nH]c3c2CC(=O)N(Cc2ccccc2)C3)cn1,i,1.2%[70.6 µM],u,25.1µM*
Cc1ccc(Nc2ccnc(N3CCC(C(=O)Nc4ccccc4Cl)CC3)n2)cc1,x,x,u,39.8µM*
CSc1cccc(NC(=O)Cn2c(N3CCc4ccccc4C3)nc(C)cc2=O)c1,i,-19.1%,u,u
O=C(C1CCCC1)N1CC2(CCN(CC3CC3)C2)Cc2ccccc21 (stereo unspecified),x,x,25.1µM*,44.7µM*
Cc1nn(C(=O)CCCC(=O)N2CCC(CCOc3ccc(F)cc3)C2)c2ccccc12 (stereo unspecified),i,u,4.2%,-0.8%
COc1ccc(CNC2(Cc3cc(-c4ccc(F)cc4)on3)COC2)cc1,i,-11.9%[70.6 µM],u,u
Cc1ccc(CN2CCCCCCNC(=O)[C@@H]3C[C@@H](C(=O)N4CCN(c5ccccn5)CC4)C[C@@H]32)o1,i,-12.1%,u,-28.0%
O=C(Cn1nc2c(cc1=O)CCCCC2)Nc1nc(-c2cccnc2)cs1,i,-1.0%,u,-29.6%
COc1ccc(-c2nnc(C[C@@H]3C[C@@H](C(C)C)[C@H](CN4CCN(CCO)CC4)C=C3C)o2)cc1,i,-3.9%,44.7µM*,u
CC1(C(=O)NCCc2ccccn2)CCc2cnc(NCc3ccccc3)nc21 (stereo unspecified),i,-1.7%[70.6 µM],-29.6%[172 µM],39.8µM*
CSc1ccc(-c2cccc(CN3CCC(N[S+](=O)([O-])c4c(C)noc4C)CC3)c2)cc1,x,x,u,14.1µM*
COc1ccc(C(CC(=O)NCc2ccccc2)c2c[nH]c3ccccc23)cc1OC (stereo unspecified),i,-8.6%,3.3%,-11.8%
O=C(c1ccoc1)N1CCCC(n2cc(-c3nc(-c4ccccc4)no3)nn2)C1 (stereo unspecified),u,u,50.1µM*,u
CN(C)C(=O)C(C)(C)Oc1nn(Cc2cccc(Cl)c2)c2ccccc12,i,-9.6%[70.6 µM],79.4µM*,u
Cc1nc(-c2cccc(Cl)c2)n(CC(=O)Nc2ccccc2F)c(=O)c1CCO,i,-14.9%,44.7µM*,u
CCCCCC(=O)N[C@H]1C[C@@H](Cc2cc(COc3ccccc3)on2)C1(C)C,i,u,u,39.8µM*
O=c1cc(C2=CCOCC2)oc2c(-c3cccc4[nH]ccc34)nccc12,i,-12.8%[70.6 µM],39.8µM*,u
CCCN(CC1CC1)C(=O)c1coc(COc2ccc3sc(C)nc3c2)n1,i,u,39.8µM*,u
Cc1cccc(NC(=O)Nc2ccc(C)n(CC(=O)NCCN3CCCC3)c2=O)c1,i,0.4%,-1.9%,-13.2%
Cc1nn(-c2ccccc2)c2c1C(C1CC1)N(C1CCN(Cc3ccccc3C(F)(F)F)CC1)C2=O (stereo unspecified),x,x,-16.5%,-14.5%
Cc1ccc(C(=O)N[C@H]2CO[C@H]3[C@@H]2OC[C@@H]3n2cc(CC3CCCCC3)nn2)cc1,i,-4.1%[70.6 µM],u,35.5µM*
SMILES,FLuc inh,hNpr1 antagonist,HEK cytotox,NIH3T3 tox
O=C(c1ccncc1)N1CCC(CCOc2ccc(F)cc2)C1 (stereo unspecified),i,-21.4%,u,u
CC(C)CCN(C1CCOCC1)C1CCN(Cc2ccc[nH]2)CC1,i,3.6%,u,-25.6%
COc1ccccc1-n1c(=O)c(C(=O)N2CCC(Cc3ccccc3)CC2)nc2cccnc21,x,x,-9.9%,-8.5%
O=c1c2nc(NCc3cccs3)ccc2ncn1Cc1ccccc1,i,2.5%[70.6 µM],u,u
CCNC(=O)C12CCCC=C1N(C1CCCC1)C(=O)CC2 (stereo unspecified),39.8µM*,-6.1%,4.0%,-13.2%
Cc1cc(C)n(CCC(=O)N2CCC(CCOc3ccc(F)cc3)C2)n1 (stereo unspecified),i,u,79.4µM*,-21.9%
COc1ccc2[nH]c3c(c2c1)CCNC31CCN(S(=O)(=O)c2cccnc2)CC1,i,8.5%,25.1µM*,u
CC(=O)Nc1ccc(-c2nnc3n2CCN(C(=O)c2ccccc2)C3)cc1,x,x,-18.1%,-2.5%
N#CC1(c2ccc(-c3cccc(CN4CCOCC4)c3)cc2)CCCC1,35.5µM*,-8.2%,u,u
